FUS yeast rescue = qHTS for Suppressors of FUS Proteinopathy: Primary screen using FUS-linked yeast assay. Potency, µM (highest dose often 76.6 µM), usual class: activators. 0.24% of 390,000 active. S. cerevisiae FUS-expressing, growth rescue, OD600, 24 h;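 note: plate controls were DMSO vehicle for no effect and reference control for full effect; nearly all actives have a fitted effect of over 55% in size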
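Compound concentration series was pinned onto galactose-induced FUS-expressing yeast seeded at OD 0.005. Plates sat 24hr at 30C; absorbance at 600 nm gave growth. DMSO served as background control.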
TDP-43 yeast inh = qHTS of TDP-43 Inhibitors; TDP-43 expressing yeast growth rescue, BacTiter-Glo, 24 h; Potency, µM (top dose mostly 46.1 µM), for inactives: at the highest dose growth rescue (activation), hits mostly activators; 1.8% of 410,000 active; note: % of control where 0% means no effect; nearly all actives have a fitted effect of over 50% in size
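Yeast cells expressing TDP-43 under galactose induction are exposed to compounds for 24 hr at 30 deg C. BacTiter-Glo luminescence measures growth, so protective compounds score as activators.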
aSyn yeast inh = qHTS of alpha-syn Inhibitors; Yeast expressing alpha-synuclein, growth rescue, BacTiter-Glo, 24 h; Potency, µM (titrated, usually from 46.1 µM), for the others: at the top dose growth rescue (activation), hits mostly activators; 0.14% of 370,000 active; note: % of control where 0% means no effect; nearly all actives have a fitted effect of over 65% in size
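Readout is rescue of growth in alpha-synuclein-expressing yeast, so inhibitors of toxicity appear as activators. Growth after 24 hr at 30 deg C in galactose medium is quantified by luminescence.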
Abeta yeast res = qHTS for compounds that reverse cellular toxicity of Amyloid beta (A-beta) peptide in yeast: Primary Screen; yeast expressing A-beta42, growth rescue, OD600, 48 h; response scale: 0% DMSO, 100% iron-clioquinol control; Potency, µM (top dose mostly 46.1 µM), usual class: activators; 0.063% of 410,000 active; note: nearly all actives have a fitted effect of over 55% in size
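Growth rescue measured by 600 nm absorbance after 48 h yeast culture at 30 C with compound. Values normalized between DMSO and an equimolar ferric chloride plus clioquinol control.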
Numbers without * were called inactive; i = inactive; ? = inconclusive; nt = not tested or not shown; [ ] = another dose, or the depositor's remark. Compounds with a hit are over-represented: about 2.1% of the library has one in this group of screens. Calls come from the whole dose curve; as a rule, active = well fitted curve in the direction sought with a large enough effect; inconclusive = small, poorly fitted or top-dose-only effect, or another doubt; inactive = no such curve, though single readings can be large; an effect the other way counts as inactive or inconclusive. Potency is the fitted concentration of half-maximal effect.

SMILES	FUS yeast rescue	TDP-43 yeast inh	aSyn yeast inh	Abeta yeast res
COc1ccc(-c2cn3c(C)c(C(=O)N4CCCc5ccccc54)sc3n2)cc1	?	25.1µM*	20µM*	i
O=C(Nc1ccc(Br)cc1)C1CCCN1S(=O)(=O)c1ccc(F)cc1 (configuration not stated)	i	22.4µM*	nt	i
CC(O)(c1ccccc1)c1nc(-c2cccc(C#N)c2)cs1 (configuration not stated)	i	20µM*	-0.9%	?
COCCn1c(CN2CCN(c3cccc(Cl)c3)CC2)nc2c1c(=O)n(C)c(=O)n2C	i	27.3%	8.5%	i
Cc1cc(C=O)c(C)c2c1[nH]c1ccccc12	nt	22.2%	-4.3%	i
COc1ccc(OC)c(NC(=O)c2csc(Cl)c2OC)c1	?	20µM*	5.6%	i
Cc1ccc2onc(CC(=O)N3CCN(c4cccc(Cl)c4)CC3)c2c1	?	20µM*	nt	i
CCOc1cc(N(CC)CC)ccc1/C=C(/C#N)c1nc2ccccc2[nH]1	?	7.08µM*	-22.1%	i
CCC(C)NC(=O)CNC(=S)N(CCCN1CCOCC1)Cc1cccs1 (configuration not stated)	i	-13.6%	-5.2%	i
O=C(Cc1ccc(Cl)cc1)Nc1ccc(Cl)cn1	i	14.8%	-10.0%	i
Nc1c2c(nc3sc4c(c13)CCCC4)CCCCCC2	i	10.7%	-2.1%	i
COc1ccc(NC(=O)CCC(=O)c2cccs2)cc1S(=O)(=O)Nc1ccc(Cl)cc1	nt	26.8%	2.4%	i
C#CCOc1ccc2c(C)cc(=O)oc2c1	i	20µM*	0.1%	i
COc1ccccc1OCC(=O)N1CCN(C(=O)COc2ccccc2OC)CC1	i	-4.4%	2.2%	i
Cc1onc(-c2c(Cl)cccc2Cl)c1C(O)c1ccccc1 (configuration not stated)	i	11.2µM*	28.2%	i
O=C(Nc1ccccc1)C1Cc2c(-c3ccc4c(c3)OCO4)ccnc2O1 (configuration not stated)	i	35.5µM*	15.8%	i
CC(=O)c1ccc(Oc2ccc(C(C)=O)cc2)cc1	i	22.4µM*	-0.4%	i
CC(c1ccc2ccccc2c1)c1ccccc1C(=O)O (configuration not stated)	i	5.62µM*	-11.5%	i
C1=C(c2cn(-c3nc4ccccc4s3)nn2)CCCC1	i	16.1%	0.7%	i
C[C@H](NC(=O)OC(C)(C)C)c1nnc(SCc2c(F)cccc2Cl)o1	i	19.1%	-1.6%	i
O=C(Oc1ccc(C(=S)N2CCOCC2)cc1)c1cccc(Cl)c1	i	12.6µM*	24.2%	i
O=C(CN1CCN(S(=O)(=O)c2cc(Cl)ccc2Cl)CC1)Nc1cccc(F)c1	i	35.5µM*	8.7%	i
CCCOc1ccccc1N/C(=N/c1nc(C)cc(C)n1)NC(=O)COc1ccc(OC)cc1	?	2.24µM*	-25.6%	i
COC1=C(OC)C(=O)C(Sc2ccc3ccccc3c2)=CC1=O	nt	?	14.1µM*	i
C=CCOc1ccc2c(OC)c3ccoc3nc2c1OC	i	11.2µM*	-3.2%	i
SMILES	FUS yeast rescue	TDP-43 yeast inh	aSyn yeast inh	Abeta yeast res
COc1ccc(C(=O)NNC(=S)NC(=O)/C=C/c2cccs2)cc1	i	?	7.08µM*	8.91µM*
Cc1c(C(=O)NCc2cccc(Cl)c2)sc2nc3n(c(=O)c12)CCCC3	i	22.4µM*	nt	i
COc1ccc(NC(=O)CSc2c(C(C)C)cnc3c2c(=O)n(C)c(=O)n3C)c(OC)c1	i	12.6%	nt	i
Cc1cc(Br)c(OCc2ccc(C(=O)N/N=C3\CC4CC=CC34)cc2)c(Br)c1 (configuration not stated)	i	25.1µM*	9.7%	i
O=C(Cn1c(-c2cccs2)cc2cc(Cl)ccc21)NCc1ccccc1	i	2.8%	nt	i
O=C(NCc1cccnc1)c1ccc(NC(=O)c2ccc([N+](=O)[O-])cc2)cc1	i	8.7%	0.0%	i
NC(=S)NN=C(c1ccccc1)c1ccccc1	i	12.6µM*	-22.4%	?
C/C(=N\NC(=O)COc1cccc(Cl)c1)c1ccc2c(c1)OCCO2	i	11.2%	-5.5%	i
O=C(Nc1cccnc1)C1Cc2c(-c3ccccc3Oc3ccccc3)ccnc2O1 (configuration not stated)	i	28.2µM*	5.9%	i
CCP(=O)(c1cccc([N+](=O)[O-])c1)c1cccc([N+](=O)[O-])c1	i	6.7%	-2.0%	i
COc1cc(NC(=O)c2ccccc2)c(C)cc1NC(=O)CSc1nnc(-c2ccccc2F)n1-c1ccc(C)cc1	10µM*	nt	nt	nt
CC1CCCC(NC(=O)COC(=O)c2cccs2)C1C (configuration not stated)	i	11.2µM*	9.9%	?
C=CCn1c(SCC(=O)C(C)(C)C)nnc1-c1cccs1	i	7.8%	1.5%	i
O=C(CCc1ccccc1)NNC(=S)NC(=O)c1ccc(Cl)cc1	i	14.1µM*	12.6µM*	?
O=S(=O)(Nc1nc2ccccc2nc1Cl)c1ccc(F)cc1	i	6.6%	-2.8%	?
CCc1cc(=O)oc2c3c(cc(OCC(=O)NCc4ccco4)c12)OC(C)(C)CC3	i	35.5µM*	-2.3%	i
CC1CCN(C2=NC(=O)/C(=C/c3ccccc3F)S2)CC1	i	12.6µM*	7.8%	i
COC(=O)c1ccccc1NC(=O)COc1ccccc1	i	4.6%	3.9%	i
COc1cc(CN(C)c2ncnc3sccc23)ccc1OC(F)F	i	17.8µM*	2.3%	i
NC1=NN=C(N2N=C(c3ccccc3)CC2(O)C(F)(F)F)n2ncnc2C1 (configuration not stated)	i	-16.1%	-8.3%	i
COc1cccc(C(=O)N2CCN(C(=O)C3CCCO3)CC2)c1 (configuration not stated)	nt	5.1%	-1.5%	i
COc1cccc(/C=C2\SC(=S)N(CCCC(=O)N(CCO)c3ccccc3)C2=O)c1	?	22.4µM*	?	i
COc1ccccc1-c1nn(CCC(=O)Nc2ccc(C)cc2)c2nc(C)cc(C)c12	i	35.5µM*	?	i
O=C1NC2(CCCCCC2)N=C1c1ccc(F)cc1	i	15.8µM*	-8.1%	i
CCOc1ccc(CNC(=O)c2ccc3nc(CC)c(CC)nc3c2)cc1	i	11.4%	nt	i
SMILES	FUS yeast rescue	TDP-43 yeast inh	aSyn yeast inh	Abeta yeast res
Nc1nn(-c2ccccc2)c(N)c1N=Nc1ccccc1	nt	?	-13.0%	i
COc1cc2c(C(=O)N3CCN(c4cc(Cl)ccc4C)CC3)cn(CC(C)C)c(=O)c2cc1OC	i	6.2%	nt	i
Cc1ccc(CNS(=O)(=O)c2ccc3c(c2)CC(C)N3C(=O)C2CCC2)cc1 (configuration not stated)	i	-6.8%	nt	i
CC1CCN(S(=O)(=O)c2ccc3c(c2)C(=NO)c2cc(S(=O)(=O)N4CCC(C)CC4)ccc2-3)CC1	i	8.9%	0.4%	i
Cc1ccc(NC(=O)CCn2nc(C)cc2C)cc1	i	4.9%	-0.3%	i
OC(c1cccc(Cl)c1)c1nc(/C=C/c2ccccc2)cs1 (configuration not stated)	i	8.91µM*	-14.0%	i
Cc1ccc(N(CC(=O)NC2CC2)S(=O)(=O)c2ccccc2)c(C)c1	i	-3.9%	0.7%	i

Source: PubChem (National Center for Advancing Translational Sciences (NCATS))
